DT40 TDP1 no CPT: qHTS for Inhibitors of human tyrosyl-DNA phosphodiesterase 1 (TDP1): qHTS in cells in absence of CPT | AID 686978, 2013 | Potency, µM (series often up to 46.2 µM), for inactives: top-dose activity change, negative = growth inhibition, actives largely listed as inhibitors | DT40 Tdp1-/- hTDP1 cells, no CPT, ATP luminescence, 48 h | hit rate 15% among 420,000; note: potency is the fitted concentration of half-maximal effect; % is set by controls: 0 for no effect and ±100 for the full control effect; nearly all actives have a fitted effect of over 55% in size
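Stably hTDP1-transfected Tdp1-null chicken DT40 cells were treated with library compounds minus camptothecin and grown for at least 48 hr at 37 °C, after which cellular ATP was quantified by luminescence.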
TGFb SMAD3 inh: qHTS for Inhibitors of TGF-b; HepG2 CAGA-GFP TGF-b/SMAD3 reporter, GFP fluorescence, 18 h; TGF-beta stimulated, 500 pg/mL final; Potency, µM (highest dose often 46.1 µM), for the others: at the highest dose activity, negative = inhibition, usual class: inhibitors; hit rate 1.2% among 410,000; AID 588855, 2011; note: potency is the fitted concentration of half-maximal effect; % is set by controls: 0 for no effect and ±100 for the full control effect; nearly all actives have a fitted effect of over 65% in size
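TGF-beta reporter screen: HEPG2 CAGA-GFP, 1% FBS, 500 pg/mL TGF-beta final, 18 h; per-cell GFP summed per well; curves fitted and categorized by class.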
DT40 TDP1 CPT: qHTS for Inhibitors of human tyrosyl-DNA phosphodiesterase 1 (TDP1): qHTS in cells in presence of CPT | chicken DT40 Tdp1-/-;hTDP1 cells + 20 nM CPT, ATP luminescence, 48 h | Potency, µM (top dose mostly 46.2 µM), for the others: at the highest dose activity change, negative = growth inhibition, hits mostly inhibitors | hit rate 12% among 420,000; note: potency is the fitted concentration of half-maximal effect; % is set by controls: 0 for no effect and ±100 for the full control effect; nearly all actives have a fitted effect of over 55% in size
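Chicken DT40 Tdp1-/- cells stably complemented with human TDP1 were seeded at 400 cells/well in medium containing 20 nM camptothecin, exposed to pin-transferred compounds, and grown at 37 °C for at least 48 hr. Viability was read as ATP luminescence.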
IL-1B inflam inh: qHTS for Inhibitors of Inflammasome Signaling: IL-1-beta AlphaLISA Primary Screen; activity change, % at 57.5 µM; hit rate 4.7% among 360,000; THP-1 LPS/ATP IL-1B secretion, AlphaLISA, 16 h; stronger effect = lower value; AID 743279, 2014; in the data active = activity change below about -50%; inconclusive = mostly about -30% to -49%; note: % is set by controls: 0 for no effect and ±100 for the full control effect
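Secreted IL-1B measured by AlphaLISA bead assay after 16 h compound exposure of THP-1 cells; compounds (final up to 57.5 uM) added 1 h before LPS (250 ng/mL) and ATP (1.25 mM) stimulation; lower signal means less secretion.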
TDP1 block: qHTS Assay for Inhibitors of Tyrosyl-DNA Phosphodiesterase (TDP1); Tyrosyl-DNA phosphodiesterase 1 (Homo sapiens), Q9NUW8; hit rate 0.28% among 350,000; AID 485290, 2010; recombinant TDP1, AlphaScreen DNA substrate cleavage; Potency, µM (series often up to 130 µM), inactives show top-dose activity change, negative = inhibition, usual class: inhibitors; note: potency is the fitted concentration of half-maximal effect; % is set by controls: 0 for no effect and ±100 for the full control effect; nearly all actives have a fitted effect of over 40% in size
Target sequence (Q9NUW8 whole entry, looked up): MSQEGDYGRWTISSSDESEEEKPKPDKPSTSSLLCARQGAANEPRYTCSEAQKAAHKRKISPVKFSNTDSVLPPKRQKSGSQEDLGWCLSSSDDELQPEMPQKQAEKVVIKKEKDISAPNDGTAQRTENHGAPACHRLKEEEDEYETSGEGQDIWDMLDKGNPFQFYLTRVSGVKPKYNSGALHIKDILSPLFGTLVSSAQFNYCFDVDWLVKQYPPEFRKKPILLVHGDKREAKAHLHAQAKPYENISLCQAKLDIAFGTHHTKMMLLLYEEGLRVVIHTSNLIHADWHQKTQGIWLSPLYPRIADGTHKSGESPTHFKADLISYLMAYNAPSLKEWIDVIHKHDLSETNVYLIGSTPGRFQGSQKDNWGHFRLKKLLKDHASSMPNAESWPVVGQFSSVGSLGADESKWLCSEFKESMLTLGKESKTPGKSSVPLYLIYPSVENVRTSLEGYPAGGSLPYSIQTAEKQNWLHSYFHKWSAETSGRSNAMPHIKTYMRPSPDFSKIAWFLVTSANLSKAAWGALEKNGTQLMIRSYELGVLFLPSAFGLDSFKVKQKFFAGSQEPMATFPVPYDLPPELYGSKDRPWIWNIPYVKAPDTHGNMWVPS
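Tdp1 1 nM final; 15 min RT w/ cpd; substrate 15 nM, 5 min; beads 10 ug/ml, 10 min; AlphaScreen read. Neg ctrl: no enzyme.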
HepG2 tox-1: qHTS for Inhibitors of TGF-b: Cytotox Counterscreen; HepG2 CAGA-GFP viability, ATP luminescence, 18 h; Potency, µM (series often up to 46.1 µM), for inactives: at the top dose activity change, negative = cytotoxicity, hits mostly cytotoxic; hit rate 0.76% among 410,000; note: potency is the fitted concentration of half-maximal effect
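HepG2 CAGA-GFP cells (1000/well, DMEM with 1% FBS) received compound, then TGF-beta at 500 pg/mL final, and were incubated 18 hours at 37 degrees C. Viability was read by CellTiter-Glo luminescence. Media-only wells were set as complete cell-killing and DMSO as no toxicity.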
TGFb CAGA inh: qHTS for Inhibitors of TGF-b: Confirmation of Cherry Picks; shares compounds with TGFb SMAD3 inh; HepG2 CAGA-GFP TGF-b reporter, GFP fluorescence, 18 h; cells stimulated with TGF-beta, 500 pg/mL; Potency, µM (titrated, usually from 46.1 µM), for inactives: at the top dose activity, negative = inhibition, usual class: inhibitors; hit rate 63% among 1,600; AID 720534, 2013; note: potency is the fitted concentration of half-maximal effect; % is set by controls: 0 for no effect and ±100 for the full control effect; nearly all actives have a fitted effect of over 65% in size
HepG2 tox-2: qHTS for Inhibitors of TGF-b: Cytotox Counterscreen for Cherry Picks; hit rate 27% among 1,600; shares compounds with TGFb SMAD3 inh; HepG2 CAGA-GFP viability, ATP luminescence, 18 h; cells stimulated with TGF-beta, 500 pg/mL; Potency, µM (titrated, usually from 46.1 µM), inactives show at the highest dose activity, negative = cytotoxicity, actives largely listed as inhibitors; note: potency is the fitted concentration of half-maximal effect; % is set by controls: 0 for no effect and ±100 for the full control effect; nearly all actives have a fitted effect of over 70% in size
CCL64 TGFb inh: qHTS for Inhibitors of TGF-b: CCL64 Cells Orthogonal Assay for Cherry Picks; shares compounds with TGFb SMAD3 inh; CCL64 CAGA-GFP reporter, TGF-b stimulated, GFP fluorescence, 18 h; Potency, µM (highest dose often 46.1 µM), for inactives: at the top dose activity, negative = inhibition, hits mostly inhibitors; hit rate 41% among 1,600; AID 720536, 2013; note: potency is the fitted concentration of half-maximal effect; nearly all actives have a fitted effect of over 65% in size
COP TGFb inh: qHTS for Inhibitors of TGF-b: Hit Validation in HepG2 Cells using COP promoter; Potency, µM (titrated, usually from 46.1 µM), for the others: top-dose activity, negative = inhibition, usual class: inhibitors; shares compounds with TGFb SMAD3 inh; HepG2 COP-GFP TGF-b reporter, GFP fluorescence, 18 h; cells stimulated by added recombinant TGF-beta; hit rate 3% among 1,600; note: potency is the fitted concentration of half-maximal effect; nearly all actives have a fitted effect of over 70% in size
* marks the source's active call; other numbers are inactive results; ? = inconclusive; . = no result given; [ ] = another dose, or the depositor's remark. This is a sample that favours compounds with a hit; in the whole collection about 19% have one here. Unless noted, calls come from the whole dose curve; as a rule, active = well fitted curve in the direction sought with a large enough effect; inconclusive = small, poorly fitted or top-dose-only effect, or another doubt; inactive = no such curve, though single readings can be large; an effect the other way counts as inactive or inconclusive.

SMILES	DT40 TDP1 no CPT	TGFb SMAD3 inh	DT40 TDP1 CPT	IL-1B inflam inh	TDP1 block	HepG2 tox-1	TGFb CAGA inh	HepG2 tox-2	CCL64 TGFb inh	COP TGFb inh
c1ccc2c(CN3CCCCCCC3)c[nH]c2c1	1.5µM*	?	0.65µM*	15	3%	-26%	21µM*	23µM*	8.2µM*	-4%
CCCn1c(C(=O)c2ccccc2)nc2ccccc21	-13%	-2%	-17%	-23	-5%	-11%	.	.	.	.
CCCc1nc2ccc(Br)cc2c(=O)n1-c1ccc([N+](=O)[O-])c(C(F)(F)F)c1	?	7.1µM*	?	?	3%	-31%	?	-27%	?	-1%
Cc1[nH]c2ccc(OC(F)(F)F)cc2c1CCNCc1ccc(Cl)cc1	15µM*	10µM*	26µM*	-97*	.	11µM*	?	?	?	?
CC(=O)OC1C2C(OC(=O)Cc3ccccc3)C(C)CC2(OC(C)=O)C(=O)/C(C)=C/C2C(CC[C@@]13CO3)C2(C)C (stereo partly drawn)	-2%	.	17%	.	-5%[56.1 µM]	.	.	.	.	.

Bioassay records from PubChem BioAssay.
